About 1,100 (0.5%) of roughly 220,000 compounds were called active. For the sample, actives were picked, then their nearest neighbours and some compounds at random. Values without a mark were called inactive.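 The calls were made as follows: active = inhibition above about 30% (limit read from the data); inactive = the rest.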

Chain of Neutrophil cytosol factor 1 (Homo sapiens) (P14598 whole entry, looked up): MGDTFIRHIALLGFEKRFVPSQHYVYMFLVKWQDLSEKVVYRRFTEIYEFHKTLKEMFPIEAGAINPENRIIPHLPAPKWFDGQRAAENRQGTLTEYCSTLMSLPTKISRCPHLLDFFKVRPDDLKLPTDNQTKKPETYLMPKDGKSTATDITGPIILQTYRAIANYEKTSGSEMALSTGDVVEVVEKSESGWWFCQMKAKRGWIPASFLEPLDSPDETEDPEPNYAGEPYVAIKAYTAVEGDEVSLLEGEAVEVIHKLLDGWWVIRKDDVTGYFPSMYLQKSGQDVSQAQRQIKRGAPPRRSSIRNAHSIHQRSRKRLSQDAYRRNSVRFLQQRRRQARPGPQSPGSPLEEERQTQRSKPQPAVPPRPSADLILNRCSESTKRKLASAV

The assay has as its target Neutrophil cytosol factor 1 (Homo sapiens) (UniProt P14598). Briefly: blockers of p47phox binding to p22phox – biochemical, uHTS, NADPH oxidase regulatory subunit, primary screen (AID 1274).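 Also: 0% = p47phox with labelled peptide and 100% = labelled peptide alone.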 The settings on record: p47phox/p22phox peptide binding, fluorescence polarization, 2 h; at 24.7 µM; active compounds read high.
The inhibition is the relative decrease from the control value, in per cent. With `COc1ccc(SCCN2CCN(CC(C)C)CCC2=O)cc1`, the inhibition is -5.09%. The figure for `CC(=O)NC(CC(=O)Nc1nccs1)c1ccccc1` (stereo unspecified) is 1.69%; for `COC(=O)c1sc(=S)n(-c2ccccc2)c1N` it is 0.99%. The figure for `CCc1ccc(C2C(C#N)=C(N)N(N(C)C)C3=C2C(=O)CCC3)s1` (stereo unspecified) is -16.9%; for `COCCOC(=O)c1sc(=S)n(CCOC)c1N` it is 46.2% (active). Take `N#C/C(=C/c1ccc(-c2ccccc2[N+](=O)[O-])o1)C(=O)NCCN1CCCCC1`: the inhibition was 2.84%. Regarding `CCc1nc2sc(C(=O)O)c(N)c2c2c1CCCC2`, the inhibition is 3.39%. Turning to `CCC1(C)Cc2c(sc3nc(SC)[nH]c(=O)c23)CO1` (stereo unspecified), the inhibition was -0.95%. As to `O=C(Nc1ccc(S(=O)(=O)N2CCOCC2)cc1)c1ccc2ncsc2c1`, the inhibition is -9.71%.

Take `Cc1ccc(OCC(=O)Nc2ccc(S(=O)(=O)Nc3ccccn3)cc2)cc1`: the inhibition was 5.31%.

Turning to `N=C(N)SCc1cccc2ccccc12`, the inhibition was -8.51%.

Regarding `O=C1/C(=C/c2coc3ccc(O)cc3c2=O)SC(=S)N1c1ccccc1`, the inhibition is -31.6%. In the case of `Oc1ccc(N2CCN(C(=S)NCc3ccccc3)CC2)cc1`, the inhibition was -4.47%. The figure for `O=[N+]([O-])C(=c1ccc2c(c1)N1C3=C(CCCC3)CC3CCCCC31N=2)[N+](=O)[O-]` (stereo unspecified) is 32.3% (active); for `Cc1c(C)c(C)c2[nH]c(=S)[nH]c2c1C` it is -7.18%; for `COc1ccc(NC(=O)COC(=O)c2ccncc2)c(OC)c1` it is -5.21%.

On to `COc1cccc2c1OCC(CN1CCN(C3CCCCC3)C(CCO)C1)=C2` (stereo unspecified), for which the inhibition was -0.19%. For `CN(C)C(=O)CSc1n[nH]c(-c2ccco2)n1` the value was -9.79%; for `CC(=O)NCCn1c(SCC(=O)Nc2ccc(C)cc2)nc2ccccc2c1=O`, 1.49%; for `COc1ccc(F)cc1S(=O)(=O)N1CCCCC1`, -2.33%.

In the case of `COc1cc(OC)c(OC)cc1/C=N/Nc1ncnc2c1[nH]c1ccc(C)cc12`, the inhibition was 34.2% (active).

As to `CSCCNCc1cn(-c2ccc(F)cc2F)nc1-c1ccccc1C`, the inhibition is 30.6% (active). Take `CCc1ccccc1NC(=O)CSc1nnc(CCNC(=O)OC(C)(C)C)o1`: the inhibition was -6.69%. For the compound `COc1ccc(N2C(=O)C(Cc3ccccc3)NC2=S)cc1` (stereo unspecified), the inhibition is -10.2%. Regarding `O=C(CSc1ccc([N+](=O)[O-])cn1)Nc1ccc(N2CCOCC2)cc1`, the inhibition is 2.81%.

In the case of `O=[N+]([O-])c1ccc2c(c1)C(O)n1nc(-c3ccccc3)nc1S2` (stereo unspecified), the inhibition is -0.84%. Take `CCc1ccc(NC(=O)CN2C(=O)CSC2=O)cc1`: the inhibition was 1.09%. Turning to `O=C(Nc1ccccc1)N(Cc1cccnc1)Cc1ccco1`, the inhibition is -9.87%.

For `Cc1cc(C)n(Cc2cnc(N3CCOCC3)s2)n1`, the inhibition is -9.55%.

Regarding `COC(=O)[C@H](Cc1ccccc1)NC(=O)Nc1ccc(OC)cc1`, the inhibition is -13.5%. For `CC(=O)NCCc1ccc(S(=O)(=O)N(C)C2CCS(=O)(=O)C2)cc1` (stereo unspecified), the inhibition is 32.2% (active). Turning to `Cc1nc2nc(SCC(=O)NCc3ccco3)nn2c(C)c1Cc1ccccc1`, the inhibition was 39.5% (active). As to `CC(C)NC(=S)N1CCN(C(c2ccccc2)c2ccccc2)CC1`, the inhibition was -3.69%. The figure for `CSc1sc(C)cc1C1C(C#N)=C(N)N(c2cccnc2)C2=C1C(=O)CCC2` (stereo unspecified) is 40.6% (active); for `CCOC(=O)c1ccc(S(=O)(=O)N(CCO)Cc2cc3cc(OC)c(OC)cc3[nH]c2=O)cc1` it is -9.36%; for `COc1cc(OC)cc(-c2nc3ccccc3c(=O)n2NC(=O)c2cccnc2Cl)c1` it is -17.9%. For `Cc1ccc(S(=O)(=O)NNC(=S)NC(C)(C)C)cc1` the value was -8.25%. As for `Cc1nn(Cc2ccccc2)c(C)c1C(=O)NCCN1C(=O)S/C(=C\c2ccc(F)cc2)C1=O`, the inhibition is 19.6%. For `CC1(OC(=O)CCc2ccccc2)C(=O)C=C2C=C(c3ccc(C#N)cc3)N(CCc3ccccn3)C=C2C1=O` (stereo unspecified) the value was 32.3% (active). The figure for `COc1cccc(C(=O)Nc2ccc(N3CCCC3)cc2)c1` is -24.3%.

Consider `CN1CCC(=NNC(=O)CN(c2cccc(Cl)c2)S(C)(=O)=O)CC1`, for which the inhibition was 6.83%. The figure for `O=C(c1cnn2ccccc12)N1CCc2ccccc21` is -1.85%; for `O=C(NN1C(=O)C2C(C1=O)C1C=CC2C12CC2)c1ccccc1Cl` (stereo unspecified) it is 43.4% (active); for `COc1ccc(Nc2nc(N)nc(CSC(=S)N3CCC(C)CC3)n2)cc1` it is -5.99%. The figure for `Oc1c(C=Nc2cccc3nsnc23)ccc2ccccc12` is -51.3%; for `CN1/C(=C\C(=O)c2cccnc2Cl)C(C)(C)c2ccccc21` it is -37.8%; for `O=C(NCc1ccccn1)c1c(O)c2c([nH]c1=O)CCCC2` it is -12.3%. For `CSC1=NC2(C)CCCCC2C12C=CC(=O)C=C2` (stereo unspecified) the value was 12.3%; for `COc1ccc(N2C(=O)CC(SC(C)C)C2=O)cc1` (stereo unspecified), -5.28%. Consider `O=C(COC(=O)c1ccc(F)cc1F)Nc1ncccn1`, for which the inhibition was -18.8%.

For the compound `Cc1nc2ncnn2c(C)c1CCC(=O)N1CCN(C(=O)c2ccco2)CC1`, the inhibition was 2.67%. For `Cc1ccc(O)c(NC(=S)NC(=O)COc2ccc(Br)cc2)c1` the value was -10.4%; for `CC1=C/C(=N\OS(=O)(=O)c2ccccc2)C=CC1=O`, 53.2% (active); for `CCN(C(=O)CN1CCN(Cc2ccccc2)CC1)c1c(N)n(Cc2ccccc2)c(=O)[nH]c1=O`, -14.8%. As for `COc1ccc(/C=N/n2nnnc2N)cc1OC`, the inhibition was 31.6% (active). In the case of `Cn1c(C(=O)O)ccc1S(=O)(=O)N(Cc1ccccc1)Cc1ccccc1`, the inhibition is 0.4%.

Take `O=C(Nc1cccc(NC(=O)c2ccco2)c1)c1cnccn1`: the inhibition was -22.1%.

As for `COc1ccc(C)cc1NC(=O)c1ccc(-c2ccc(C(C)=O)cc2)o1`, the inhibition was -8.08%. In the case of `CC(=O)c1c(N)n(C)c(=O)n(C)c1=O`, the inhibition was -3.86%. For `Cc1ccc2cc(CN(c3ccc(C)c(C)c3)S(C)(=O)=O)c(=O)[nH]c2c1` the value was -7.6%. The figure for `CC(C)OCCCNc1ncnc2c1[nH]c1ccc(F)cc12` is -10.6%.

The record behind these values is PubChem BioAssay AID1274 (Emory University Molecular Libraries Screening Center, 2008).
